Source: PubChem BioAssay AID1209 (Sanford-Burnham Center for Chemical Genomics, 2008)
“And” between values parts separate entries of the source, which are not always exact repeats. Identical values can stand only once. Screen size: about 190,000 compounds; about 810 (0.43%) were called active. No stated cut-off is given here; in the data, active means inhibition above about 50%; inactive means the rest. For the sample, actives were picked, then their nearest neighbours and some compounds at random.

The compounds below were run against Mannose-6-phosphate isomerase (Homo sapiens) (UniProt P34949) (assay: inhibitors of human PMI, primary screen, biochemical, fluorescence intensity, coupled assay (AID 1209;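 further: plate controls were DMSO vehicle for no effect and wells lacking substrate for full effect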)). Settings: purified PMI enzyme, at 20 µM, hits give high values.
Chain of Mannose-6-phosphate isomerase (Homo sapiens) (P34949 whole entry, looked up): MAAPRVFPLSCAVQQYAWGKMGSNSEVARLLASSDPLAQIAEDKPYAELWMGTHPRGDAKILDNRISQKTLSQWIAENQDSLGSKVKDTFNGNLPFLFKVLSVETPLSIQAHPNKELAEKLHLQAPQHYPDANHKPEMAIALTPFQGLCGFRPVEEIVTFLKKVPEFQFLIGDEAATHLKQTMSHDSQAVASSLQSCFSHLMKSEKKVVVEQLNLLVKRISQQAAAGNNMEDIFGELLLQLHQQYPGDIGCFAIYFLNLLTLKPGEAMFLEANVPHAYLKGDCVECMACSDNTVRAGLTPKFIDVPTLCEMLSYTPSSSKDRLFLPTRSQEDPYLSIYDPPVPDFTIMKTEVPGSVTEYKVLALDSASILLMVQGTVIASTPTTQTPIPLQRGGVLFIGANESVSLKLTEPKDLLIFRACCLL

Structure (SMILES)	inhibition
CCN(CC)c1ccc(NC(=O)/C=C/c2cc(Br)ccc2OC)cc1	6.9% (inactive)
COCCNC(=S)Nc1cc(S(=O)(=O)N2CCOCC2)ccc1N1CCCCC1	63.1% (active)
COc1ccc(NC(=O)c2cccc(S(=O)(=O)Nc3ccc(Br)cc3)c2)cn1	12.5% (inactive)
Clc1ccc(N=c2ssnc2Cl)cc1	78.7% (active)
S=C(c1ccc(-c2ccccc2Cl)o1)N1CCCCC1	10.9% (inactive)
Cc1ccc(CN2CCN(/N=C/c3cccnc3)CC2)cc1	17.9% (inactive)
CC(C)N=c1scc(-c2cccs2)n1/N=C/c1ccc(O)c(O)c1O	75.9% (active)
CCCC1=C(C(=O)OCC)C(/C=C/c2ccccc2)n2ncnc2N1 (stereo not drawn)	2.4% (inactive)
N#C/C(=C\c1ccccc1)C(=O)NC(=O)Oc1ccccc1	11.3% (inactive)
CCOC(=O)c1ccc(N2C(=O)CC(N(C)CCc3ccc(OC)c(OC)c3)C2=O)cc1 (stereo not drawn)	16.4% (inactive)
Cc1ccccc1-c1cc(C(=O)Nc2sc(C(=O)OC(C)C)c(C)c2C#N)c2ccccc2n1	61.2% (active)
COc1ccc(Cc2nnc(N)s2)cc1OC	-1.6% (inactive)
COc1ccc(C(=O)NC(=S)NCC2CCCO2)cc1 (stereo not drawn)	2.8% (inactive)
O=c1c2ccccc2sn1-c1cc(S(=O)(=O)N2CCOCC2)ccc1N1CCCC1	92.7% (active)
CC(C)n1nc(C(=O)Nc2nnc(SCc3c(Cl)cccc3Cl)s2)c2ccccc2c1=O	7.2% (inactive)
O=C(CN1c2cccc3cccc(c23)S1(=O)=O)N1CCOCC1	1% (inactive)
CC(=O)c1ccc(N(C(=O)c2ccco2)C(C(=O)NC2CCCC2)c2ccc(N3CCOCC3)cc2)cc1 (stereo not drawn)	6.3% (inactive)
CCOC(=O)CC(=O)Nc1ccc(Br)cc1C(=O)O	7.4% (inactive)
O=C(Cc1ccc(Cl)cc1Cl)NCC1(N2CCOCC2)CCCCC1	14.5% (inactive)
Cc1ccc(C(CC(=O)c2ccco2)SCCO)cc1 (stereo not drawn)	88.3% (active)
CN1CCc2nc(SCC(=O)Nc3ccc(OC(F)(F)F)cc3)c(C#N)c(-c3cccs3)c2C1	15.7% (inactive)
COc1cc(C2NC(=O)NC(C)=C2C(=O)OC(C)C)ccc1OC(=O)c1ccco1 (stereo not drawn)	1% (inactive)
COc1ccccc1C1C(C(C)=O)=C(O)C(=O)N1CCc1ccccc1 (stereo not drawn)	4.1% (inactive)
COCCn1c(=O)[nH]c2cc(C(=O)NCCc3ccc(S(N)(=O)=O)cc3)ccc2c1=O	-4.1% (inactive)
CCOc1cc(CNc2ccc(S(N)(=O)=O)cc2)cc(Cl)c1OC	3% (inactive)
NS(=O)(=O)c1ccc(NC(=S)NCc2ccc(Cl)cc2)cc1	58.1% (active)

Structure (SMILES)	inhibition
Cc1ccc(NC(=O)CN(C)C(=O)COc2cccc3cccnc23)cc1	73% (active)
CCOC(=O)CC1C(=O)NCCN1C(=O)c1ccc(F)cc1F (stereo not drawn)	-8.1% (inactive)
COc1cccc(NC(=O)C2CC(=O)n3cnnc3S2)c1 (stereo not drawn)	51.1% (active)
CC/C(C)=N\N=C\c1c(O)n(CC)c2cc(C3=NNC(=O)CC3)ccc12	-47.5% (inactive)
CCOC(=O)c1c(C)c(C(=O)NCc2ccccc2OC)c(C)n1C	11.8% (inactive)
O=c1[nH]cnc2c1sc(=S)n2-c1ccccc1	50.7% (active)
Nc1nnc(SCc2ccccc2F)n1-c1ccccc1	3.6% (inactive)
C[C@H]1CN=C2N(CCNC(=O)CCC3CCCCC3)[C@H](Cc3ccc(O)cc3)CN21	2.5% (inactive)
COc1ccc(-c2nc(SC(CC(=O)NCCN3CCOCC3)c3cccs3)n[nH]2)cc1 (stereo not drawn)	2.7% (inactive)
O=C(CCn1c(=S)oc2ccccc21)Nc1cccc(F)c1	-10.5% (inactive)
CCOC(=O)C1=C(C)NC(C)=C(C(=O)OC)C1c1cccc([N+](=O)[O-])c1 (stereo not drawn)	13.5% (inactive) and 1.6% (inactive)
O=C(/C=C/c1ccc(S(=O)(=O)N2CCOCC2)cc1)NC(=S)NCCCn1ccnc1	-0.5% (inactive)
COC(=O)c1cn(C(=O)c2ccc(C)cc2)c2ccccc12	12.6% (inactive)
O=C(C(=O)N1CCN(c2ccc(F)cc2)CC1)N1CCCCC1	9.4% (inactive)
O=C(CCNc1ccc(Cc2ccncc2)cc1)c1ccc([N+](=O)[O-])cc1	64.4% (active)
CCOCCCNC(=O)C(c1ccc(C)cc1)N(Cc1cccs1)C(=O)c1ccccn1 (stereo not drawn)	0.7% (inactive)
Cc1cc(NC(=O)C(C)C)ncc1NC(=O)c1ccccn1	0.2% (inactive)
CCOC(=O)c1sc(NC(=O)CSc2nnc(Cc3ccccc3)o2)c(C#N)c1C	72.4% (active)
C=CCOc1cccc(CNc2ccc3[nH]c(=O)[nH]c3c2)c1	17.8% (inactive)
O=C(NCCc1ccccc1)C1CCN(S(=O)(=O)N2CCC3(CC2)OCCO3)CC1	17.1% (inactive)
CN(C)/C=N/c1ncc(C(=O)c2ccc(Cl)cc2)s1	0.8% (inactive)
CCC(=O)Nc1cc2nn(-c3ccc(C)cc3)nc2cc1C	-2.8% (inactive)
COc1cccc(C2C(C(=O)Nc3nc4ccccc4s3)=C(C)NC3=C2C(=O)CC(C)(C)C3)c1OC (stereo not drawn)	-10.5% (inactive)
Cc1cccc(-n2nnc(C(=O)NCc3ccco3)c2N)c1	-18.8% (inactive)
CC1=NN(c2ccccc2)C(=O)/C1=C/C=C/c1ccccc1	3.1% (inactive)
CCOC(=O)c1sc(/N=C/c2c(O)ccc3ccccc23)cc1C	58.3% (active)

Structure (SMILES)	inhibition
CCOc1ccccc1-c1c2cc(O)c(=O)cc-2oc2cc(O)c(O)cc12	46.2% (inactive)
CCN(CCn1cccn1)C(=O)c1cc(COc2c(F)cccc2F)on1	5.3% (inactive)
Cc1snc(SCC(=O)c2ccc(F)cc2)c1C#N	-11.6% (inactive)
Fc1ccc(-n2[nH]nnc2=S)cc1N1CCCC1	-13.3% (inactive)
CCCOc1ccc(C2NC(=S)NC(C)=C2C(=O)c2ccccc2)cc1OC (stereo not drawn)	-34.6% (inactive)
C=CCn1c(SCC(=O)c2cccs2)nnc1-c1cccc(OC)c1	11.5% (inactive)
NS(=O)(=O)c1ccc(NC(=O)C2(c3ccccc3)CCCC2)cc1	1.9% (inactive)
CC1CCc2c(sc(NC(=O)COC(=O)c3ccc(O)cc3)c2C#N)C1 (stereo not drawn)	2.3% (inactive)
CCOC(=O)N1CCN(c2nc(C)cc(C(F)(F)F)n2)CC1	15.5% (inactive)
CC(=O)NC(CCS(C)(=O)=O)C(=O)Nc1ccccc1 (stereo not drawn)	7.8% (inactive)
S=C(Nc1cccnc1)Nc1cccc2cnccc12	47.5% (inactive)
NC(N)=N/N=C/c1ccc(Br)cc1	-2.5% (inactive)
CN(C(=S)Nc1ccc(SC(F)F)cc1)c1ccc(O)cc1	77.2% (active)
CCOC(=O)N1CCN(Cc2ccccc2Cl)CC1	4.4% (inactive)
CC(=O)Nc1nc(SCCCc2ccccc2)n[nH]1	-3.1% (inactive)
Cc1cc(=O)c(C(=O)O)cn1Nc1ccc(F)cc1	-5.7% (inactive)
CCOC(=O)c1oc2ccccc2c1NC(=O)CN1CCOCC1	-0.8% (inactive)
NC(=O)CNc1n[nH]c(=S)[nH]c1=O	-27.7% (inactive)
O=C(O)C1OC(Oc2c(-c3ccc(O)c(O)c3)oc3cc(O)cc(O)c3c2=O)C(O)C(O)C1O (stereo not drawn)	23.4% (inactive)
CCS(=O)(=O)CCSc1nc2c(cc1C#N)CCCC2	5.3% (inactive)
CCCCN(C(=O)c1ccc(S(=O)(=O)N(C)C)cc1)c1nc2ccccc2s1	11.7% (inactive)
CN=c1scc(-c2ccco2)n1/N=C/c1ccc(O)c(O)c1	53% (active)
CCOC(=O)c1sc(/N=C/c2ccc(O)cc2O)cc1C	28.9% (inactive)
COc1ccc2c(c1)-c1nc(/N=C/c3c(O)ccc4ccccc34)sc1CC2	77.9% (active)
COc1ccc(Br)cc1C1CC(=O)N2CN(C)CSC2=C1C#N (stereo not drawn)	27.6% (inactive)
C=C(C)CSc1nnc2n(N)c(=O)c3ccccc3n12	-4.8% (inactive)

Structure (SMILES)	inhibition
CC(C)C(C)NC(=O)COC(=O)c1cccc(C(=O)OCC(=O)NC(C)C(C)C)n1 (stereo not drawn)	21.9% (inactive)
COc1ccc(/C=N/NC(=O)c2ccccc2)cc1CN1CCN(c2ccc(F)cc2)CC1	-6.3% (inactive)
O=c1c2ccccc2sn1-c1nccs1	107% (active)
Cc1c(C(=O)N2CCN(c3ccccc3F)CC2)sc2ncn(CC(=O)N3CCOCC3)c(=O)c12	-1.6% (inactive)
O=C(O)CNC(=O)CC1S/C(=N/N=C2/NC(=O)CS2)NC1=O (stereo not drawn)	25.1% (inactive)
CN1CCN(C(=O)c2cnn3c(C(F)F)cc(C4CC4)nc23)CC1	9.1% (inactive)
COc1ccc(N=c2sc3ccccc3n2C)cc1	5.6% (inactive)
Cc1sc(NC(=O)CCl)c(C(=O)c2ccccc2)c1C	23.2% (inactive)
NS(=O)(=O)c1ccc(NC(=S)NCc2ccco2)cc1	55.4% (active)
Cc1ccc(S(=O)(=O)/N=C2/C=C(Sc3ncn[nH]3)C(=O)c3ccccc32)c(C)c1	101% (active)
FC(F)(F)c1ccccc1NC(=S)Nc1cccc2cnccc12	5.4% (inactive)
CCOc1ccc(-c2noc(CCC(N)=O)n2)cc1OCC	-7.6% (inactive)
CCc1cccc2c(C(=O)Cn3nnc(-c4ccc(OC)c(OC)c4)n3)c[nH]c12	13.9% (inactive)
O=C1NC(=O)C(Nc2cccc3ccccc23)S1 (stereo not drawn)	-0.5% (inactive)
CC(=O)c1c(OC(=O)c2ccco2)c2ccccc2n1C	4% (inactive)
CCCCCn1c(SCC(=O)OC)nc2c1c(=O)[nH]c(=O)n2C	0.2% (inactive)
COc1ccccc1NS(=O)(=O)c1cc(NC(=O)CCC2CCCC2)ccc1N1CCOCC1	2.1% (inactive)
CN1CCN(Cc2cc(Cl)c3cccnc3c2OC(=O)c2cccs2)CC1	15.8% (inactive)
Cc1cccc(Oc2c([N+](=O)[O-])c(=O)n(C)c3ccccc23)c1	76% (active)
CCN(c1ccccc1)S(=O)(=O)c1ccc(OC)c(NC(=O)CNC)c1	7.5% (inactive)
Cc1c(Nc2cc(N3CCCCCC3)c3nonc3c2[N+](=O)[O-])c(=O)n(-c2ccccc2)n1C	55% (active)
COc1cc2c(C#N)c(N3CCOCC3)nc(N)c2c(N)n1	28.9% (inactive)
CCOc1ccc(OCC)c(NC(=O)CN2CCN(c3cccc(C)c3)CC2)c1	16.7% (inactive)
Cc1ccn2c(=O)cc(C)nc2c1	4.8% (inactive)
COc1cc(C2CC(=O)N3CN(Cc4ccco4)CSC3=C2C#N)ccc1OCc1ccccc1 (stereo not drawn)	50% (active)
